The record followed here is PubChem BioAssay.

By inhibition is commonly meant the relative decrease from the control value, in per cent.

Test [1] can be described thus: rapamycin-like changes in RPL19A-GFP expression – cell-based, S. cerevisiae, multiplex flow cytometry, primary screen (AID 1862; in the data active = percent of DMSO control GFP below about 86%;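 note: lower values mimic rapamycin by blocking the RPL19A rise seen in DMSO cells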). The note with it: S. cerevisiae RPL19A-GFP strain, flow cytometry fluorescence, 3 h; at 10 µM; stronger effect = lower value. (Flow cytometry measures light scatter and fluorescence of single cells or particles in a stream.)
Test [2] is described as follows: TOR pathway GLN3 branch reporter MEP2-GFP changes – S. cerevisiae, multiplex flow cytometry, primary screen (AID 1867;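 active = GFP response, as percent of the DMSO control, above the screen-wide mean plus 3 SD, about 139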;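 note: median GFP channel fluorescence of barcode-gated MEP2-GFP cells measured by flow cytometry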). The note with it: S. cerevisiae MEP2-GFP strain, 3 h, at 10 µM, stronger effect = higher value, 100% means same as DMSO wells.
A short description of test [3]: TOR pathway RTG branch CIT2 reporter changes – S. cerevisiae, GFP fusion, multiplex flow cytometry, primary screen (AID 1870;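 active = percent response above a set limit, the screen-wide mean plus 3 SD, cut at about 130% in these data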;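 note: barcoded CIT2-GFP strain pooled with four other GFP strains with rapamycin as positive control; median GFP fluorescence per well over plate mean of DMSO wells so 100% = DMSO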). The note with it: S. cerevisiae CIT2-GFP expression, 3 h, at 10 µM, stronger effect = higher value.
The nature of test [4]: TOR pathway LAP4-GFP level changes – S. cerevisiae, multiplex flow cytometry, primary screen (AID 1873;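 active = GFP signal, as percent of the solvent control, above the screen mean plus 3 SD, about 149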). The note with it: S. cerevisiae LAP4-GFP expression, 3 h, at 10 µM, stronger effect = higher value.
A short description of test [5]: yeast AGP1-GFP level changes, GLN3 branch – cell-based, multiplex flow cytometry, S. cerevisiae, primary screen (AID 1887;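 active = GFP signal above the screen-wide mean plus 3 SD, that is over about 124.5% of the solvent control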;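 note: AGP1-GFP fusion strain of S. cerevisiae within a five-strain barcoded multiplex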). The note with it: 3 h, at 10 µM, stronger effect = higher value.
Test [6] is described as follows: reduced mouse 2C T cell binding to pMHC/ICAM-1 vesicles – MLPCN validation set, flow cytometry, LFA-1/ICAM-1 modulator project, pilot screen (AID 2523;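 active = response below a set limit, under 55% cells CD8-positive and vesicle-bound, and CD8 cells' 90th-percentile brightness under 279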;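 for vesicle binding response: mean PE anti-B7-1 fluorescence of CD8+ cells relative to row control; 100% = QL9-loaded vesicles with DMSO vehicle in the same plate row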). The note with it: 2C mouse CD8+ T cells, at 7 µM, stronger effect = lower value; double positive events: measured here: CD8+/vesicle+ event percentage.
For test [7], the target named is Integrin beta-1 (Homo sapiens) + Integrin alpha-4 (Homo sapiens) (UniProt P13612+P05556). In words: alpha4beta1 integrin LIBS antibody binding reduction – U937 cells, HUTS-21 mAb, flow cytometry, validation set, VLA-4 allosteric modulator project, pilot screen (AID 2674;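 active = inhibition above 50%, about 3 SD of the validation set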;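 note: antibody binding induced by the VLA-4 ligand LDV present at three times its Kd; 0% = LDV ligand with antibody and no compound and 100% = antibody without LDV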). The note with it: HUTS-21 LIBS mAb binding, at 6.7 µM, stronger effect = higher value, binding induced by LDV ligand.

Test [8] is described as follows: calorie-restriction mimetic ROS inhibitors, yeast – validation compound set, pilot screen (AID 2706;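 active = superoxide response below 65% of plate, a cut near 3 SD across the whole screen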;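 note: yeast exposed to compound for one week at 30 degrees C before staining; 100% = mean of all compound wells on the same plate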). The note with it: S. cerevisiae aging, superoxide DHE fluorescence; at 10 µM; stronger effect = lower value.
The target of test [9] is Beta-adrenergic receptor kinase 1 (Homo sapiens) (UniProt P25098). In words: GRK2 binders displacing RNA aptamer, biochemical, validation, human GRK2, bead flow cytometry (AID 488806;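 active = aptamer binding inhibition above 30%, about 3 SD of noise from non-fluorescent compounds; inactive = inhibition at or below 30%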). The note with it: bead-bound GRK2, FAM-aptamer displacement, at 10 µM, stronger effect = higher value.
In test [10] the target is Beta-2 adrenergic receptor (Homo sapiens) (UniProt P07550). In words: agonist-induced loss of surface beta2AR – cell-based, FAP fluorogen, flow cytometry, validation set, pilot screen (AID 504459;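 active = percent response above 42, roughly 3 SD of non-fluorescent test compounds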;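 note: agonist-driven loss of surface beta2AR via internalization measured by FAP dye flow cytometry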). The note with it: Am2.2-beta2AR cells, at 10 µM, stronger effect = higher value.
In test [11] the target is AP-2 complex subunit beta (Homo sapiens) (UniProt P63010). In words: beta-arrestin/AP2 interaction blockers – biochemical, validation set, GST-AP2 beads, flow cytometry, pilot screen (AID 504541;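 active = inhibition above 54%, about 3 SD of non-fluorescent compounds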;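 note: AP2 carries R879A mutation and is captured from E. coli lysate; bead-bound FITC arrestin peptide fluorescence measuring arrestin peptide binding to AP2; 0% = DMSO wells and 100% = excess unlabeled arrestin peptide control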). The note with it: FITC arrestin peptide, at 10 µM, stronger effect = higher value, AP2 beta2 appendage fragment, R879A mutant.
Test [12] in a line: cytosolic pH regulators acting via V-ATPase – S. cerevisiae, pHLuorin, HTS validation (AID 504600).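 Note: plate controls were DMSO for no effect and reference compound for full effect.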 The note with it: V-ATPase proton transport, at 10 µM, stronger effect = higher value.
Test [13] has as its system anti-desmoglein-3 scFv antibody binding to human DSG3. In words: blockers of pathogenic pemphigus antibody–desmoglein-3 binding – biochemical, validation compound set, bead-based, flow cytometry, pilot screen (AID 588368;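 active = binding below the plate cutoff, the plate median minus 3 SD, with a reading above zero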;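 note: signal is the median channel fluorescence of bead-bound GFP antibody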). The note with it: Protein G beads, DSG3-Fc, scFv-GFP binding, at 10 µM, stronger effect = lower value.
A short description of test [14]: Nile Red efflux blockade in pump-expressing yeast – validation compound set, multiplex, phenotypic, pilot screen (AID 588506;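 active = efflux inhibition above 0.42, the validation set average plus 4 SD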;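 note: Nile Red retained in cells so higher fluorescence means more efflux inhibition; 0 = negative control wells and 1 = enniatin B 25 µM full block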). The note with it: S. cerevisiae pump-expressing triplex, Nile Red efflux flow cytometry; at 10 µM; stronger effect = higher value; the pumps come from Candida albicans.
In test [15] the target is ATP-binding cassette sub-family B member 6 (Homo sapiens) (UniProt Q9NP58). In words: blockers of ABCB6-driven porphyrin uptake – K562-ABCB6 cells, flow cytometry, validation set, pilot screen (AID 588550;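 active = inhibition above the screen-wide mean plus 3 SD, about 51%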;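 note: 0% = DMSO wells and 100% = benzethonium chloride 70 µM positive control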). The note with it: K562-ABCB6 porphyrin accumulation, 1 h, at 10 µM, stronger effect = higher value.
Test [16] is described as follows: AML differentiation inducers, ER-HoxA9 marrow cells – cell-based, GFP/MAC1 double positive, flow cytometry, validation set, primary screen (AID 588685;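 active = differentiation response of at least 50%, scaled between solvent and reference control, from cells with both markers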;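 note: compound exposure lasts four days before antibody staining and flow analysis; 0% = DMSO wells and 100% = 5 µM fulvestrant positive control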). The note with it: stronger effect = higher value, normalized: vehicle 0, fulvestrant 100.

Results filed as inconclusive are left out. Active and inactive are the calls of the source. Cut-off read from the data, not from the text of the source, unless noted: active = response above about 15%; inactive = the rest.

Sequence of Integrin beta-1 (Homo sapiens) + Integrin alpha-4 (Homo sapiens) (P05556 whole entry, looked up): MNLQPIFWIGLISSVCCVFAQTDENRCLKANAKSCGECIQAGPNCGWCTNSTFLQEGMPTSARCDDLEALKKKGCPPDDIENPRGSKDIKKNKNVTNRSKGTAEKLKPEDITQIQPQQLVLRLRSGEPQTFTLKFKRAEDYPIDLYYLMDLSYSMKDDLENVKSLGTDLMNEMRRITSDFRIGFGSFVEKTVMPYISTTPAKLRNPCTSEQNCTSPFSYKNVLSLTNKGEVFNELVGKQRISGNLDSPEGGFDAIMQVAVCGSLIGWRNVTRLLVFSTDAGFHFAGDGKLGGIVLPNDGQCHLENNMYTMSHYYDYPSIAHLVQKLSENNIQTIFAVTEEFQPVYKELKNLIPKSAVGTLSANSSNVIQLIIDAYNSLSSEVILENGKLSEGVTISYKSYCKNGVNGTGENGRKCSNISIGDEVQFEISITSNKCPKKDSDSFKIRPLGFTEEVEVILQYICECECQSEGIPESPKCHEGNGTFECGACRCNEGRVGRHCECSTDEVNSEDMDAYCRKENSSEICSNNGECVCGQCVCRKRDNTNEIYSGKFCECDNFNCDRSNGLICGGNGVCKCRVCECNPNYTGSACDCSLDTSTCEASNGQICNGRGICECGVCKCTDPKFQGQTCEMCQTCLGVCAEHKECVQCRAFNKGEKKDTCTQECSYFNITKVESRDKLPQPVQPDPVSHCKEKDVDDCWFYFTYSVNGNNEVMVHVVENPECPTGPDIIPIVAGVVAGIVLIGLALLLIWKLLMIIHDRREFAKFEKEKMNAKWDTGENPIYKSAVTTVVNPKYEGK
Sequence of Integrin beta-1 (Homo sapiens) + Integrin alpha-4 (Homo sapiens) (P13612 whole entry, looked up): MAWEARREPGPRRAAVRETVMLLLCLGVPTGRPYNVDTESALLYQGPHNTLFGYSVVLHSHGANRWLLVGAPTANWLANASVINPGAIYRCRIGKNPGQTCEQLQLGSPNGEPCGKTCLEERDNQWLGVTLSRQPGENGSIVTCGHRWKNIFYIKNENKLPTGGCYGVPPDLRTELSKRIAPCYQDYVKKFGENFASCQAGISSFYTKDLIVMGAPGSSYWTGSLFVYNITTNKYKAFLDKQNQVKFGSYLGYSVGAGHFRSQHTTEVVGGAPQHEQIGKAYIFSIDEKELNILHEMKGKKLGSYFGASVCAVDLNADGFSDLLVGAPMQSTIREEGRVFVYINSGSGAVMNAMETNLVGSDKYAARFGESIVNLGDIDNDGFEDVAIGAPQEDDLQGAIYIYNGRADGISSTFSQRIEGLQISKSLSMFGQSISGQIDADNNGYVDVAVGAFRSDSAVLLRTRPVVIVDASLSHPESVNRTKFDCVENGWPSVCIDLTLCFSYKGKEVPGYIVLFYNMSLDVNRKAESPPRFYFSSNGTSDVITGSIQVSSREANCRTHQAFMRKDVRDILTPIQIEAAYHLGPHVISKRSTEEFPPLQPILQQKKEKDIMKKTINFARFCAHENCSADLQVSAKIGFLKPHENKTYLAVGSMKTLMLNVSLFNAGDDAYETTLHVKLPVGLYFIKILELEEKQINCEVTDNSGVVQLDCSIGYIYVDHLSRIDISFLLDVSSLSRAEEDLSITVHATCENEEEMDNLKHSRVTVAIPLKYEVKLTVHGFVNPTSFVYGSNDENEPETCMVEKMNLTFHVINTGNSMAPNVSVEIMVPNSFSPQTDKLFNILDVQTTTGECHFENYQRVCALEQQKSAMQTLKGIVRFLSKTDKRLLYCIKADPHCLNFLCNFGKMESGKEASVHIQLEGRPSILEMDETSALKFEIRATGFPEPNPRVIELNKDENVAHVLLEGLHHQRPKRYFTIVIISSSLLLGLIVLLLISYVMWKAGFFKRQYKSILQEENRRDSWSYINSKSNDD
Sequence of ATP-binding cassette sub-family B member 6 (Homo sapiens) (Q9NP58 whole entry, looked up): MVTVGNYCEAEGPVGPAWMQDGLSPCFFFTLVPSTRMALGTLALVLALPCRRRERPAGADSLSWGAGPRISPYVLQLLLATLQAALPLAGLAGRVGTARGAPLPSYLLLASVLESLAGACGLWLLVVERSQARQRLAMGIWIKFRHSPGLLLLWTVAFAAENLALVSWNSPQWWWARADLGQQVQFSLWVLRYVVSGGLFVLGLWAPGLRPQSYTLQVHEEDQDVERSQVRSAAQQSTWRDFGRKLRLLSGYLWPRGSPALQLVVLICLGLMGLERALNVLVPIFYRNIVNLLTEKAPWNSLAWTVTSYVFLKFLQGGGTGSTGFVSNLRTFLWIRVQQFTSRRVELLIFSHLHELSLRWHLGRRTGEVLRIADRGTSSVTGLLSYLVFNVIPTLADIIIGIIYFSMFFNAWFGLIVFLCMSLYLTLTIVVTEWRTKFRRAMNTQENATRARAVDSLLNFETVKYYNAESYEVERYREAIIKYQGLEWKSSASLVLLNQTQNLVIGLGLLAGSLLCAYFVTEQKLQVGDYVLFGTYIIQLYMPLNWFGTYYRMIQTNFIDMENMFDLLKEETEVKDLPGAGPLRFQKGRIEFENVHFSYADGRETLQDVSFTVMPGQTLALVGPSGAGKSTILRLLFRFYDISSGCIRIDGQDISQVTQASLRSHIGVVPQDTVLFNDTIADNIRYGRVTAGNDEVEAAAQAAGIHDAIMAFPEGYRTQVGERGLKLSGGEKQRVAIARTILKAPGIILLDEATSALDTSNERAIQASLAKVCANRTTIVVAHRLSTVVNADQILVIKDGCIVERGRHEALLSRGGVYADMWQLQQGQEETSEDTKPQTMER
Sequence of Beta-2 adrenergic receptor (Homo sapiens) (P07550 whole entry, looked up): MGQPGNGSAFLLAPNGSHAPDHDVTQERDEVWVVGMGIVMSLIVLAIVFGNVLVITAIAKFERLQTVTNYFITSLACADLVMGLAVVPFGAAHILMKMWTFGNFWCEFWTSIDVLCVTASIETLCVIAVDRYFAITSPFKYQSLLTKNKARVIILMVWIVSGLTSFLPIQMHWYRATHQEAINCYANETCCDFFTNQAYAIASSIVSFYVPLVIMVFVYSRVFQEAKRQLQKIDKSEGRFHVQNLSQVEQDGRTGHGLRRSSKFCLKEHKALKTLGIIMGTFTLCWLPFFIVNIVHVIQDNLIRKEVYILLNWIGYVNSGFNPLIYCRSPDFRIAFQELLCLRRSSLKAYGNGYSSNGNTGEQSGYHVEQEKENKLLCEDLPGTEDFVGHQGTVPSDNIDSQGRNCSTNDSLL
Sequence of AP-2 complex subunit beta (Homo sapiens) (P63010 whole entry, looked up, the tested form may be a part, one chain of several): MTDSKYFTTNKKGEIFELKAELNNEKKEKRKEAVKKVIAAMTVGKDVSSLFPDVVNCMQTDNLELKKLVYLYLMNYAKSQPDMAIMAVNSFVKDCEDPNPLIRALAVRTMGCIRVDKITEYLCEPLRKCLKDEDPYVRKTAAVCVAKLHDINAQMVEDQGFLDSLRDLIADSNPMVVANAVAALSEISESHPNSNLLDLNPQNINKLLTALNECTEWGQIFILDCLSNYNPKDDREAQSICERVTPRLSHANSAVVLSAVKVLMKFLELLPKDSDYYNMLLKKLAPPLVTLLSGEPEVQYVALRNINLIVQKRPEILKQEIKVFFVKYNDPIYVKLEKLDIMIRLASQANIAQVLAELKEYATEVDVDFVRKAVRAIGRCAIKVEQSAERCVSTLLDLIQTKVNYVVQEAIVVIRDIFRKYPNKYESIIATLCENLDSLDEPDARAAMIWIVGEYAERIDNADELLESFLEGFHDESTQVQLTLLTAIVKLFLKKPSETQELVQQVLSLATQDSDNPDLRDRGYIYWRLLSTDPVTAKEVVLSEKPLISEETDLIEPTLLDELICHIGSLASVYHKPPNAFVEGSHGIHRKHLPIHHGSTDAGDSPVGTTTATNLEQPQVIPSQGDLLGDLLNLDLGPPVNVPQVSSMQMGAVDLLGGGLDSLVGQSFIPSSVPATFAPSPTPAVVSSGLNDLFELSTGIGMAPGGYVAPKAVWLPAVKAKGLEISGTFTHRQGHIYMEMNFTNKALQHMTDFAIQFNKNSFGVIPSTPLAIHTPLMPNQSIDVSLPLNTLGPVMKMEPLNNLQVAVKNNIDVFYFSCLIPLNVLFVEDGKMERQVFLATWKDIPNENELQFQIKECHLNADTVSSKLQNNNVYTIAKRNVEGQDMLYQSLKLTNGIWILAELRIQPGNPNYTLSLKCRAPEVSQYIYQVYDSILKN
Sequence of Beta-adrenergic receptor kinase 1 (Homo sapiens) (P25098 whole entry, looked up): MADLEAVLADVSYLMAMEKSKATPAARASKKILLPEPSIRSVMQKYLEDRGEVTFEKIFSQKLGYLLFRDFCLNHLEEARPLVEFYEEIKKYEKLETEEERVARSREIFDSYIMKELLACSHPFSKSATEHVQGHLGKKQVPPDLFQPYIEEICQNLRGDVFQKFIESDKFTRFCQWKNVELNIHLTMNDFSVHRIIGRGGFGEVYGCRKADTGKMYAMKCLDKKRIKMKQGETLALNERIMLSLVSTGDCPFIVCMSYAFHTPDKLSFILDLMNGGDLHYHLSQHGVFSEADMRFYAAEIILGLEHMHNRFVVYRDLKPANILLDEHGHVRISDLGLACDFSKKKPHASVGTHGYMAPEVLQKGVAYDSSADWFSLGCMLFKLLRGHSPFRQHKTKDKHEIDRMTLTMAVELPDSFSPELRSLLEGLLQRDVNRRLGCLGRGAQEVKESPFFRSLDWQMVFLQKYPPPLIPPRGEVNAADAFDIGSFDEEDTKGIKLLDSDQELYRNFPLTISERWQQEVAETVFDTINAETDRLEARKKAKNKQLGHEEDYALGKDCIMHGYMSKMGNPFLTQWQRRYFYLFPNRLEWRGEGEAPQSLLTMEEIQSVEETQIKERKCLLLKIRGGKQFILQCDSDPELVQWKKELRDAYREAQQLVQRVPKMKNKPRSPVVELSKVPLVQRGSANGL

Consider `CSCCC1NC2(C(=O)Nc3ccc(Cl)cc32)[C@@H]2C(=O)N(C3CCCC3)C(=O)[C@H]12` (stereo not given in full), for which the percent of DMSO control GFP in test [1] was 101% (inactive). The GFP response vs DMSO in [2] is 109% (inactive); in test [4] it was 102% (inactive). For the same compound, in [3], the percent response of DMSO control is 103% (inactive). The GFP response, % of DMSO in [5] is 98.9% (inactive). Besides, the double positive events in [6] stood at 59.4%. Moreover, the vesicle binding response in test [6] is 121% (inactive). Besides, the figures for the inhibition in test [7], in [11] and in test [15] were -37.3% (inactive), -6.32% (inactive) and -10% (inactive), respectively. Also, the superoxide response (% of plate) in test [8] is 94.5% (inactive). Also, the aptamer binding inhibition in test [9] was 6% (inactive). Also, the response in [10] is -27.1% (inactive); in [12] it was 1.16% (inactive). For the same compound, in test [13], the binding (% of control) is 109% (inactive). Besides, the efflux inhibition (fraction of control) in test [14] is -0.29 (inactive). Besides, the differentiation response in test [16] was 1.28% (inactive).

Turning to `CN(C)CCOC(c1ccccc1)c1ccccc1`, the percent of DMSO control GFP in [1] is 94.4% (inactive). In addition, the GFP response vs DMSO in test [2] is 123% (inactive); in [4], 87.5% (inactive). Besides, in test [3], the percent response of DMSO control is 115% (inactive). Besides, in test [5], the GFP response, % of DMSO was 89.4% (inactive). Also, the double positive events in test [6] turned out to be 43.1%. Further, the vesicle binding response in test [6] was 107% (inactive). Further, the values for the inhibition in [7], in test [11] and in test [15] were 1.61% (inactive), 29.6% (inactive) and 2% (inactive), respectively. In test [8], the superoxide response (% of plate) is 96.7% (inactive). Further, in test [9], the aptamer binding inhibition was -1% (inactive). In addition, the response was -13.1% (inactive) in [10] and -7.12% (inactive) in test [12]. Also, the binding (% of control) in test [13] was 98% (inactive). The efflux inhibition (fraction of control) in [14] was 0.52 (active). The differentiation response in test [16] was 1.64% (inactive).

Take `CC(C)CCc1noc(CN2CCC(CCN3CCCC3=O)CC2)n1`: the percent of DMSO control GFP in [1] is 98.3% (inactive). Further, the GFP response vs DMSO is 101% (inactive) in test [2] and 99.1% (inactive) in test [4]. Moreover, the percent response of DMSO control in test [3] is 105% (inactive). Further, in [5], the GFP response, % of DMSO was 102% (inactive). In test [6], this compound came in with a double positive events of 62.1%. In [6], the vesicle binding response is 188% (inactive). In addition, the inhibition in test [7] was 23% (inactive); in test [11], 32.4% (inactive); in [15], -3% (inactive). The superoxide response (% of plate) in test [8] was 97.3% (inactive). For the same compound, the aptamer binding inhibition in test [9] is -3% (inactive). Besides, the figures for the response in test [10] and in test [12] were -4.37% (inactive) and -4.25% (inactive), respectively. Further, in test [13], the binding (% of control) is 95.1% (inactive). Moreover, the efflux inhibition (fraction of control) in test [14] was -0.39 (inactive). The differentiation response in [16] is -13.3% (inactive).

With `COc1c(C=O)c(CCN(C)C(=O)c2ccc(F)cc2)cc2c1OCO2`, the percent of DMSO control GFP in [1] is 103% (inactive). Besides, the GFP response vs DMSO in test [2] and in [4] was 104% (inactive) each time. Besides, the percent response of DMSO control in [3] was 100% (inactive). In test [5], the GFP response, % of DMSO was 106% (inactive). The double positive events in test [6] was determined as 59.6%. In addition, in test [6], the vesicle binding response is 171% (inactive). In addition, the figures for the inhibition in test [7], in [11] and in [15] were 3.14% (inactive), 10.3% (inactive) and -2% (inactive), respectively. Moreover, the superoxide response (% of plate) in test [8] is 115% (inactive). In test [9], the aptamer binding inhibition is 4% (inactive). For the same compound, the response was -22.5% (inactive) in [10] and 2.09% (inactive) in [12]. Also, the binding (% of control) in test [13] was 109% (inactive). Also, the efflux inhibition (fraction of control) in test [14] is -0.17 (inactive). Also, the differentiation response in test [16] was 19.6% (inactive).

Turning to `CCOC(=O)C(NC(=O)CCC(=O)Nc1ccc(S(N)(=O)=O)cc1)C(O)c1ccccc1` (stereo not given), the percent of DMSO control GFP in test [1] is 96.5% (inactive). For the same compound, the values for the GFP response vs DMSO in [2] and in test [4] were 103% (inactive) and 106% (inactive), respectively. In test [3], the percent response of DMSO control was 100% (inactive). In test [5], the GFP response, % of DMSO is 101% (inactive). In addition, in test [6], the double positive events was found to be 57.6%. Also, the vesicle binding response in [6] is 361% (inactive). For the same compound, the figures for the inhibition in test [7], in test [11] and in [15] were 15.1% (inactive), 5.81% (inactive) and 7% (inactive), respectively. Moreover, the superoxide response (% of plate) in test [8] was 102% (inactive). For the same compound, in [9], the aptamer binding inhibition was 6% (inactive). In addition, the response was -25.5% (inactive) in test [10] and -6.43% (inactive) in test [12]. For the same compound, the binding (% of control) in test [13] is 101% (inactive). The efflux inhibition (fraction of control) in [14] is 0 (inactive). For the same compound, the differentiation response in [16] was -7.94% (inactive).
